Screening data from PubChem.
Only some compounds are listed: those with a hit (about 2.3% of all), similar ones and a draw of the others.
GLS inh = blocks human kidney-isoform glutaminase activity | O94925 | 410,000 compounds, 0.21% hits | Potency, µM (top dose mostly 45.5 µM), hits mostly inhibitors | GLS enzymatic activity, qHTS titration
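hKGA; 45 mM KH2PO4 pH 8.2 + 0.02% Tween-20; cpd via pin tool; 1 mM Gln soln; GluOx/HRP/Amplex Red; RT 30 min; fluor. t0 & final.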
GLP1R inv ag = GLP-1 receptor (human) inverse agonism; HEK293 GLP-1R CRE-luciferase, luminescence, 24 h; GLP-1R form is constitutively active; Potency, µM (series often up to 38.3 µM), usual class: inhibitors; P43220; 410,000 compounds, 1.6% hits; note: nearly all actives have a fitted effect of over 55% in size
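Luminescence readout: a drop in cAMP-driven luciferase signal flags inverse agonism at a constitutively active GLP-1R stably expressed in HEK293. Compound exposure lasted 24 hr at 37 deg C, 5% CO2.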
GRP78 ERSR act = ER stress response induction in glioma | U87-MG GRP78 promoter luciferase reporter, 16 h | Potency, µM, most hits filed as activators | 420,000 compounds, 0.02% hits; note: series mostly up to about 76 µM; nearly all actives have a fitted effect of over 35% in size
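Stably transfected U87-MG human glioma cells carrying a GRP78-based luminescent sensor were seeded at 1000 cells/well, pin-dosed with compounds and incubated 16 h. Luciferase reagent was then added, and end-point luminescence was read after 10 min at room temperature.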
PTHR1 ag = agonists of human PTHR1 parathyroid hormone receptor. Q03431. HEK293 GP2 PTHR1 cells, GloSensor cAMP luminescence, 1 h. Potency, µM (top dose mostly 115 µM), most hits filed as activators. 410,000 compounds, 0.075% hits. AID 743266; note: nearly all actives have a fitted effect of over 55% in size
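HEK-293-derived GP2 cells expressing PTHR1 and a GloSensor cAMP reporter, 3,000/well, plated overnight, given luciferin plus IBMX (each 0.5 mM as added) for 1 h at 37 °C, then compound for 1 h at 37 °C. Luminescence was read after 15 min at room temperature.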
GLP1R ag = activates the human GLP-1 receptor; HEK293 GLP-1R CRE-luciferase, luminescence, 4-6 h; cells express a hypersensitive GLP-1R form; P43220; Potency, µM (highest dose often 45.6 µM), usual class: activators; 380,000 compounds, 0.007% hits
12-LOX inh = inhibitors of human 12S-lipoxygenase ALOX12; P18054; purified 12hLO, xylenol orange hydroperoxide absorbance; Potency, µM (doses to about 108 µM), most hits filed as inhibitors; 580,000 compounds, 1.1% hits; AID 1671190
Target sequence (P18054 whole entry, looked up): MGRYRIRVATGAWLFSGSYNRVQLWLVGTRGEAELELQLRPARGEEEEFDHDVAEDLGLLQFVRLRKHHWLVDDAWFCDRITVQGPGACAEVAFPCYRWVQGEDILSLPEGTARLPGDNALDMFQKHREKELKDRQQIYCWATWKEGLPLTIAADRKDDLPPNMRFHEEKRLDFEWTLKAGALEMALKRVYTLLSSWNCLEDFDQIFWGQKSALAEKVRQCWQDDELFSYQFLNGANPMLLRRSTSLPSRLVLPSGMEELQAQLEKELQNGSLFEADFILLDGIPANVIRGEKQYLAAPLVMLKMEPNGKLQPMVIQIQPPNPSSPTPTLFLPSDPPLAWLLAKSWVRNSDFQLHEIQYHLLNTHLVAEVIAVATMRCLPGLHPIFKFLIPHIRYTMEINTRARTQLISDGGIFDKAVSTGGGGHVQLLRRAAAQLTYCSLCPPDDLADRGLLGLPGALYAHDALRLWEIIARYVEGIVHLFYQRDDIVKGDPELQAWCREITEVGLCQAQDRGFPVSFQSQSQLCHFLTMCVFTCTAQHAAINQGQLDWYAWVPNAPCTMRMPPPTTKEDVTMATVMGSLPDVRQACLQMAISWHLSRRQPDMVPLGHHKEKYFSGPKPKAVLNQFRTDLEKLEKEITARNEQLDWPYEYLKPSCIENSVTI
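Hydroperoxide product was detected by ferrous iron/xylenol orange as the 573 to 405 nm absorbance ratio. Arachidonic acid at 40 uM (final) was turned over for 30 min at room temperature by 150 nM human 12hLO, pH 7.0 Hepes buffer, after 15 min compound preincubation.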
Large screens that a line does not name were inactive. Calls come from the whole dose curve; as a rule, active = well fitted curve in the direction sought with a large enough effect; inconclusive = small, poorly fitted or top-dose-only effect, or another doubt; inactive = no such curve, though single readings can be large; an effect the other way counts as inactive or inconclusive.

Cc1cccc(NC(=S)NC2CCCCC2)n1	GLP1R inv ag inconclusive, 12-LOX inh 40µM
COc1ccc(Cl)cc1/C=C1/C(=O)ON=C1C	12-LOX inh 31.6µM
Cn1c(-c2sccc2OCc2ccccc2)n[nH]c1=S	12-LOX inh inconclusive
Cc1ccc(C2c3[nH]c4ccccc4c3CCN2C(=O)CSc2ccccc2)cc1 (configuration not stated)	GLP1R inv ag inconclusive, 12-LOX inh inconclusive (no result: GLP1R ag)
COc1ccc(C(c2c(O)ccc3ccccc23)N2CCOCC2)c(OC)c1 (configuration not stated)	GLP1R inv ag 10µM, 12-LOX inh inconclusive
C/C(=N\NC(=S)NC1CCCCC1)c1ccc(OC(F)F)cc1OC(F)F	GLP1R inv ag inconclusive, 12-LOX inh 28µM
CC(=O)C1=C(C)N(Cc2ccc(F)cc2)C(=S)NC1c1cccc(Br)c1 (configuration not stated)	12-LOX inh 39.8µM (no result: GLS inh, GLP1R inv ag, GRP78 ERSR act, PTHR1 ag, GLP1R ag)
COc1ccc(-c2cc(C)no2)cc1S(=O)(=O)N1CCN(c2ccccn2)CC1	none
CC(CC(=O)NCc1coc(-c2cccs2)n1)NC(=O)c1ccccc1 (configuration not stated)	none (no result: GLS inh, GLP1R inv ag, GRP78 ERSR act, PTHR1 ag, GLP1R ag)
Cc1ccccc1NC(=O)CCN1C(=O)c2ccccc2Sc2ncccc21	none (no result: GLP1R ag)
COc1ccc([N+](=O)[O-])cc1NC(=S)NC(NC(=O)C(c1ccccc1)c1ccccc1)C(Cl)(Cl)Cl (configuration not stated)	GLP1R inv ag 2.5µM
CCN(CC)S(=O)(=O)c1cc(NC(=O)C2CCN(c3ncnc4sc(C)c(C)c34)CC2)ccc1Cl	GLP1R inv ag 2.5µM
O=c1[nH]c2ccc(Br)cc2c(-c2ccccc2)c1CN1CCOCC1	PTHR1 ag inconclusive
c1ccc(COc2ncnc3c2ncn3CCCNC2CCN(Cc3ccccc3)CC2)cc1	GLP1R inv ag 7.1µM
COc1ccc2c(CN(C)CCOc3cc(C)cc(C)c3)cc(=O)oc2c1	none (no result: GLS inh, GLP1R inv ag, GRP78 ERSR act, PTHR1 ag, GLP1R ag)
Cc1cc([N+](=O)[O-])ccc1NC(=S)NC(=O)C(c1ccccc1)c1ccccc1	GLP1R inv ag 10µM
CN1CCN(C(=S)c2cn(Cc3cccc(F)c3)c3ccccc23)CC1	GLP1R inv ag inconclusive
CC(C)n1nc(C(=O)OC/C(O)=C(\C#N)c2nc3ccccc3[nH]2)c2ccccc2c1=O	none (no result: GLS inh, GLP1R inv ag, GRP78 ERSR act, PTHR1 ag, GLP1R ag)
CCOC(=O)c1[nH]c(C)c(C(=O)N2CCc3c([nH]c4ccccc34)C2c2ccccn2)c1C (configuration not stated)	GLP1R inv ag 11µM
COc1ccc2c(c1)C(=O)N1[C@H]3c4cc(OC)ccc4OC[C@@H]3[C@H](c3ccccc3)[C@]1(C)C(=O)N2	GLP1R inv ag inconclusive
S=C(Nc1cccc(Cl)c1)NC1CCCCC1	GLP1R inv ag 8.9µM
Cc1ccc(NC(=O)CCNC(=O)c2ccccc2)cc1S(=O)(=O)N1CCCCC1	none (no result: GLS inh, GLP1R inv ag, GRP78 ERSR act, PTHR1 ag, GLP1R ag)
N#Cc1ccc(C(=O)/C=C/c2cc3ccccc3nc2N2CCOCC2)cc1	12-LOX inh 11µM (no result: GLS inh, GLP1R inv ag, GRP78 ERSR act, PTHR1 ag, GLP1R ag)
Cc1cc2nc(NC3=NCN(CCc4ccccc4)CN3)nc(C)c2cc1C	none (no result: GLS inh, GLP1R inv ag, GRP78 ERSR act, PTHR1 ag, GLP1R ag)
COc1ccc(C(=O)Oc2c(Sc3ccccc3)c(C)nn2-c2ccccc2)c(OC)c1	GLP1R inv ag 13µM, 12-LOX inh inconclusive (no result: GLP1R ag)
O=C(Nc1c(NCc2ccccc2)c2ccccc2oc1=O)c1ccccc1Cl	none (no result: GLS inh, GLP1R inv ag, GRP78 ERSR act, PTHR1 ag, GLP1R ag)
CNC(=O)C(C)SCc1ccc(Br)cc1 (configuration not stated)	none (no result: GLS inh, GLP1R inv ag, GRP78 ERSR act, PTHR1 ag, GLP1R ag)
CC(C)C(=O)NC(=S)Nc1ccc(NC(=O)c2cccc(Cl)c2)cc1	12-LOX inh 16µM (no result: GLS inh, GLP1R inv ag, GRP78 ERSR act, PTHR1 ag, GLP1R ag)
COc1ccc(C(CCN2CCOCC2)c2c(O)cc(OC)cc2OC)cc1 (configuration not stated)	none
Cc1ccc(C)c(N2CCN(c3ccc4cc(S(=O)(=O)N5CCCCC5)ccc4n3)CC2)c1	12-LOX inh inconclusive
CCN1CCN(CCOc2ccc(Cl)cc2)CC1	GLP1R inv ag inconclusive, 12-LOX inh 1.4µM
O=C(NC1CCCCC1)N1Cc2[nH]cnc2C[C@H]1c1nc(-c2ccc3ccccc3c2)no1	12-LOX inh 10µM (no result: GLS inh, GLP1R inv ag, GRP78 ERSR act, PTHR1 ag, GLP1R ag)
